Compounds with a hit are over-represented: about 1.1% of the library has one in this group of screens.
RecA splice inh = inhibitors of M. tuberculosis RecA intein splicing | P9WHJ3 | cell-free RecA intein splicing, fluorescence | inhibition, % (concentration not given with the values) | 0.75% of 290,000 active; in the data active = inhibition above about 30%;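 note: 0% = vehicle wells and 100% = reference inhibitor control wells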
Target sequence (P9WHJ3 whole entry, looked up, canonical isoform): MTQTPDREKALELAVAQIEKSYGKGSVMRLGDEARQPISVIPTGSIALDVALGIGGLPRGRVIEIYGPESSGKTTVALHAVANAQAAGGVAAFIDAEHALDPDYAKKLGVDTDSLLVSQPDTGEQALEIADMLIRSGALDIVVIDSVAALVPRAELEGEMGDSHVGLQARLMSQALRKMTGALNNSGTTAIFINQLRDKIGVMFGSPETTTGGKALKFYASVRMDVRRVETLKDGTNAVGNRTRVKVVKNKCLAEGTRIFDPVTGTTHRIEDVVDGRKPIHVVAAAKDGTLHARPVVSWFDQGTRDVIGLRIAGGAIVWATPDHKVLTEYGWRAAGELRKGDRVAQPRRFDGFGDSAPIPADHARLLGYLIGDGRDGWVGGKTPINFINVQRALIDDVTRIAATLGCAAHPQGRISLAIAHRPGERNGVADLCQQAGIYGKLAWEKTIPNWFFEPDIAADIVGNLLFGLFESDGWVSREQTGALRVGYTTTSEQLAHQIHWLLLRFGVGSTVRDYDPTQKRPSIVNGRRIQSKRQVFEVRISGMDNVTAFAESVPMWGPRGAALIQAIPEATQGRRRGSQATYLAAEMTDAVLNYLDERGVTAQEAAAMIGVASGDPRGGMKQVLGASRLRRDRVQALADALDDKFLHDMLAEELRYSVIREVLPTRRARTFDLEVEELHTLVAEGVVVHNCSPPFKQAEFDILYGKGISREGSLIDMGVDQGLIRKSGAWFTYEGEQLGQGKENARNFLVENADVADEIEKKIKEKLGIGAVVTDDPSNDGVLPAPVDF
CCHFV vOTU inh = blocks the CCHF virus ovarian tumor domain protease | inhibition, % at 11.5 µM | 0.55% of 370,000 active | CCHFV vOTU protease, Pep-AMC fluorescence; in the data active = inhibition above about 30%; note: 0% = vehicle wells with enzyme and 100% = no enzyme wells
Y pestis TopoI = blocks Yersinia pestis topoisomerase I activity. Y. pestis Topo-I cleavage product accumulation, plate reader. activity, % at 10 µM. 0.064% of 360,000 active. AID 504884; in the data active = activity above about 50%, passing the limit was not always enough
Mtb BioA inh = BioA (M. tuberculosis) enzyme inhibition | purified M. tuberculosis BioA enzyme, plate reader | inhibition, % at 9.99 µM | 0.096% of 360,000 active; in the data active = inhibition above about 40%
Mtb betalactam = beta-lactam sensitization of Mtb H37Rv. M. tuberculosis H37Rv growth with meropenem, percent inhibition. inhibition, % at 25 µM. 0.27% of 330,000 active. AID 434955; call rule not given here;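 note: growth measured after seven days incubation then overnight dye step; 0% = bacteria only wells and 100% = bacteria with antibiotic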
BJeLR viability = kills HRASV12-expressing BJeLR cells. BJeLR (HRASV12) viability, CellTiter-Glo ATP luminescence, 48 h. inhibition, % (test concentration not listed). 0.17% of 300,000 active; in the data active = inhibition above about 50%
* hit, by the source's call; · = not tested or not shown.

SMILES	RecA splice inh	CCHFV vOTU inh	Y pestis TopoI	Mtb BioA inh	Mtb betalactam	BJeLR viability
Cc1cc2c(c(=O)n1Cc1cccnc1)C(c1ccccc1)C(C#N)=C(N)O2 (stereo unspecified)	-1	9	-1	48*	-13	8
O=C(/C=C/c1ccco1)c1ccc(NC(=O)C23CC4CC(CC(C4)C2)C3)cc1	34*	11	3	-1	100	-14
CO[C@@H]1CN(C)C(=O)c2cc(NC(=O)c3ccccc3)ccc2OC[C@H](C)N(C(=O)C2CC2)C[C@H]1C	·	·	·	1	·	·
C/C(=N\Nc1nc2ccccc2[nH]1)c1ccccn1	10	-7	-17	5	85	74*
C[C@H](CO)N1C[C@H](C)[C@H](CN(C)C(=O)Nc2cccc3ccccc23)OCCCC[C@H](C)Oc2ccc(NS(=O)(=O)c3cccs3)cc2C1=O	·	·	·	-1	·	·
CC(C)(C)c1[nH]nc2c1C(c1ccsc1)C(C#N)=C(N)O2 (stereo unspecified)	27	-3	-6	·	-4	7
CCOc1cc(C2CC(=O)N3CN(C4CCCCC4)CSC3=C2C#N)ccc1O (stereo unspecified)	3	12	6	1	2	-8
CC1S/C(=N/N=C/c2cccs2)NC1=O (stereo unspecified)	0	8	-3	-4	22	7
O=C(Nc1ccccc1)c1nnsc1S(=O)c1ccc(Cl)cc1 (stereo unspecified)	35*	-3	12	-1	100	-14
CSc1nc(O)c(Nc2cccc(Cl)c2)c(=O)[nH]1	76*	-1	2	0	-3	9
Cc1ccc(/C=C2\SC(=S)N(CCCC(=O)N3CCOCC3)C2=O)cc1	2	9	36	-1	-3	89*
CCOC(=O)CSc1nc2cccnc2n1-c1ccc(F)cc1	0	5	-3	-1	0	1
CN(C)c1nc(-c2ccccn2)nnc1-c1ccccc1	8	9	1	1	91	82*
Nn1c(SCCOc2ccc(Cl)cc2)nnc1-c1cccnc1	3	-15	3	·	-6	-17
CCCNC(=O)C[C@@H]1C[C@@H]2c3cc(NC(=O)c4ccc5c(c4)OCO5)ccc3O[C@@H]2[C@@H](CO)O1	·	·	·	1	·	·
C[C@H](CO)N1C[C@H](C)[C@@H](CN(C)Cc2ccc(C(=O)O)cc2)Oc2ccc(NC(=O)C3CC3)cc2C1=O	·	·	·	0	·	·
Cc1noc(C)c1S(=O)(=O)Nc1ccc2c(c1)C(=O)N([C@@H](C)CO)C[C@H](C)[C@H](CN(C)C(=O)CCCN(C)C)OCCCC[C@H](C)O2	·	·	·	17	·	·
CC1CCN(c2oc(Cc3cccc4ccccc34)nc2C#N)CC1	-1	10	55*	-1	3	9
O=C(CSc1nnc(-c2ccccc2Cl)o1)Oc1ccc(Br)cc1	61*	5	-11	-1	-13	-11
COc1ccc(C(C(=O)NC2CCCCC2)N(C(=O)CCl)c2ccc(C)cc2)cc1 (stereo unspecified)	-3	1	6	·	7	135*
Oc1ccc(/C=N/Nc2nccnc2Cl)c(O)c1	21	5	3	·	0	68*
COCC(=O)N1C[C@@H](C)[C@@H](OC)CN(C)C(=O)c2ccc(NC(=O)c3ccc(F)cc3)cc2OC[C@H]1C	·	·	·	1	·	·
COC(CN(C(=O)CCl)C(C(=O)NC1CCCCC1)c1ccc(C)cc1)OC (stereo unspecified)	32*	6	1	1	-4	5
CC1CCCCC1N(C)C1CCN(C(=O)CNC(=O)/C=C/c2cccc(Cl)c2)CC1 (stereo unspecified)	0	7	2	-1	-3	90*
Cc1cccc(C(=O)NC2C(=O)NNC2c2ccc(Cl)cc2)c1 (stereo unspecified)	92*	17	-2	·	7	-4
SMILES	RecA splice inh	CCHFV vOTU inh	Y pestis TopoI	Mtb BioA inh	Mtb betalactam	BJeLR viability
NC(=O)c1cn(C2OC(CO)C(O)C2O)c2ncnc(N)c12 (stereo unspecified)	0	4	-1	-1	-4	91*
CCc1nc(N)nc(N)c1-c1ccc(Cl)cc1	-7	-3	-14	-22	35	62*
Cc1ccc(-n2nc(C)c(NC(=O)CCl)c2C)cc1C	42*	-16	0	0	97	-2
C[C@@H]1CN([C@@H](C)CO)S(=O)(=O)c2ccc(C#Cc3ccccn3)cc2O[C@H]1CN(C)Cc1ccccc1	·	·	·	-7	·	·
Cc1cc(C)cc(S(=O)(=O)c2cnc3ccccc3n2)c1	32*	-8	12	·	0	-9
O=C(O)c1cccc2c1C(=O)c1ccccc1C2=O	-3	10	-10	1	3	6
O=C1NC(=O)C(=Cc2ccccc2[N+](=O)[O-])S1	·	24	62*	4	·	·
CN(C)C(=O)[C@H]1[C@H](CO)[C@H]2Cn3c(ccc(-c4ccccc4F)c3=O)[C@@H]1N2C(=O)c1ccccc1	·	·	·	-2	·	·
Cc1nc2c(-c3ccc(F)cc3)c(C)[nH]n2c(=O)c1Cl	43*	-1	-3	-1	91	-1
CN1C(=O)c2cc(NC(=O)C3CCCC3)ccc2OC[C@H]2O[C@H](CC(=O)NCC(F)(F)F)CC[C@@H]21	·	·	·	-1	·	·
C/C(=N\Nc1nc2ccccc2[nH]1)c1cc2ccccc2o1	8	12	-4	·	91	6
CC(C)c1onc(C(=O)N2CCN(C(c3ccccc3)c3ccccc3)CC2)c1[N+](=O)[O-]	1	-2	4	-2	6	91*
COc1ccc(C(=O)c2cc([N+](=O)[O-])ccc2N2CCOCC2)cc1	1	-5	-6	·	-3	59*
C[C@H]1O[C@@H](O[C@H]2[C@@H](O)C[C@H](O[C@H]3[C@@H](O)C[C@H](O[C@H]4CC[C@@]5(C)[C@H](CC[C@@H]6[C@@H]5C[C@@H](O)[C@]5(C)[C@@H](C7=CC(=O)OC7)CC[C@]65O)C4)O[C@@H]3C)O[C@@H]2C)C[C@H](O)[C@@H]1O	0	3	6	-1	-8	102*
CCCCn1c(N)c(N(CC(C)C)C(=O)c2cc3c(s2)CCCCC3)c(=O)[nH]c1=O	-2	1	1	·	-4	-16
O=C(CNc1cccc(Cl)c1)c1ccc(Cl)cc1	3	-12	0	-1	7	7
Cc1ccc(S(=O)(=O)N2CC[C@H]3[C@@H](CO)N(C)c4ccc(C#Cc5cccnc5)cc4[C@H]32)cc1	·	·	·	0	·	·
CC(=C/c1ccc(C(C)C)cc1)/C=N/NC(=O)CSc1ccccn1	24	12	61*	·	16	-1
COc1ccc(CN(C(=O)CSc2nnc(-c3ccccc3C)o2)c2ccc(F)cc2)cc1	40*	11	6	2	54	-10
Cc1ccc(-c2csc(NC(=O)CSC3=NCCS3)n2)cc1	58*	-5	-4	-2	99	-6
O=C(Nc1ccccc1)c1ccc2nc(-c3ccco3)c(-c3ccco3)nc2c1	19	48*	-12	0	23	4
O=C(C[C@@H]1C[C@H]2c3cc(NC(=O)Cc4ccncc4)ccc3O[C@H]2[C@@H](CO)O1)NCCN1CCCCC1	·	·	·	-1	·	·
O=C1C(Cl)=C(N2CCCCCC2)C(=O)N1c1ccc(Br)cc1	17	5	1	-3	·	-6
C[C@H]1CN([C@@H](C)CO)S(=O)(=O)c2ccc(C#CCN(C)C)cc2O[C@H]1CN(C)C(=O)C1CCC1	·	·	·	-2	·	·
Cc1noc(C)c1NC(=O)N(C)C[C@@H]1OCCCC[C@H](C)Oc2ccc(NS(=O)(=O)c3cn(C)cn3)cc2C(=O)N([C@@H](C)CO)C[C@@H]1C	·	·	·	2	·	·

Bioassay records (PubChem BioAssay)
